Results on 1 compound are retold here after ChEMBL document CHEMBL2218924, “A broad activity screen in support of a chemogenomic map for kinase signalling research and drug discovery” (Biochem J, 2013).

Each structure is given as a SMILES string.

Experiment [1] concerns the target T1, Ephrin type-A receptor 3 (Homo sapiens) (UniProt P29320).
T1 sequence (whole entry): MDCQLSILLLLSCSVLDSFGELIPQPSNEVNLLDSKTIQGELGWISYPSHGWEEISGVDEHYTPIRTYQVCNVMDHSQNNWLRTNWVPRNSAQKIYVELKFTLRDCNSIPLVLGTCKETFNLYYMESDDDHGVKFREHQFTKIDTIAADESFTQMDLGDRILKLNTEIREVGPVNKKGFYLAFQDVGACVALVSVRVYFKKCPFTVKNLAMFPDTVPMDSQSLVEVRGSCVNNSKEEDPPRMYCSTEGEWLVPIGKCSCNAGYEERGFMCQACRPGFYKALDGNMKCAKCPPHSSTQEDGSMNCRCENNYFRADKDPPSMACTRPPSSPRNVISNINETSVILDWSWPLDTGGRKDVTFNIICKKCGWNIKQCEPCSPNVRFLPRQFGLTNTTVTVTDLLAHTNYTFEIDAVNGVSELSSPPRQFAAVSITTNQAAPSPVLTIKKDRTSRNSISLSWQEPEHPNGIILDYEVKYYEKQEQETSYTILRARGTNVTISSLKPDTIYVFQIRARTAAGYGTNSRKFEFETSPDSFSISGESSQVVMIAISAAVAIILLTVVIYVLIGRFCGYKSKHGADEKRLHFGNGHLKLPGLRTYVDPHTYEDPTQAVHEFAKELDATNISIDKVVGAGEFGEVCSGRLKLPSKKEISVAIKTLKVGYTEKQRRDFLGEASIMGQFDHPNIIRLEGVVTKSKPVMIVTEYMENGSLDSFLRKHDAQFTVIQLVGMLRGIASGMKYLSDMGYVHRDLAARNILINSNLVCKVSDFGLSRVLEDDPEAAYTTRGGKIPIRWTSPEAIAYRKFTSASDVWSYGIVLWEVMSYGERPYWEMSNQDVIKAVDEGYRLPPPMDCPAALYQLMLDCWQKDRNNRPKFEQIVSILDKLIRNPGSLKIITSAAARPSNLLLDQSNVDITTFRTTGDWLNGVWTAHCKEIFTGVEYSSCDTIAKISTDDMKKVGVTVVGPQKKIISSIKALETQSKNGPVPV
Particulars: at 10 µM.

For experiment [2], the target named is Ephrin type-A receptor 4 (Homo sapiens) (UniProt P54764). The note with it: at 1 µM.
Experiment [3] shares this target. Particulars: at 10 µM.
Experiment [4] deals with Ephrin type-A receptor 5 (Homo sapiens) (UniProt P54756). The note with it: at 1 µM.
For experiment [5] the target is unchanged. Particulars: at 10 µM.
Experiment [6] has as its target Ephrin type-A receptor 7 (Homo sapiens) (UniProt Q15375). Particulars: at 1 µM.
For experiment [7] the target is unchanged. The note with it: at 10 µM.
Experiment [8] has as its target T2, Ephrin type-A receptor 8 (Homo sapiens) (UniProt P29322).
T2 sequence (whole entry): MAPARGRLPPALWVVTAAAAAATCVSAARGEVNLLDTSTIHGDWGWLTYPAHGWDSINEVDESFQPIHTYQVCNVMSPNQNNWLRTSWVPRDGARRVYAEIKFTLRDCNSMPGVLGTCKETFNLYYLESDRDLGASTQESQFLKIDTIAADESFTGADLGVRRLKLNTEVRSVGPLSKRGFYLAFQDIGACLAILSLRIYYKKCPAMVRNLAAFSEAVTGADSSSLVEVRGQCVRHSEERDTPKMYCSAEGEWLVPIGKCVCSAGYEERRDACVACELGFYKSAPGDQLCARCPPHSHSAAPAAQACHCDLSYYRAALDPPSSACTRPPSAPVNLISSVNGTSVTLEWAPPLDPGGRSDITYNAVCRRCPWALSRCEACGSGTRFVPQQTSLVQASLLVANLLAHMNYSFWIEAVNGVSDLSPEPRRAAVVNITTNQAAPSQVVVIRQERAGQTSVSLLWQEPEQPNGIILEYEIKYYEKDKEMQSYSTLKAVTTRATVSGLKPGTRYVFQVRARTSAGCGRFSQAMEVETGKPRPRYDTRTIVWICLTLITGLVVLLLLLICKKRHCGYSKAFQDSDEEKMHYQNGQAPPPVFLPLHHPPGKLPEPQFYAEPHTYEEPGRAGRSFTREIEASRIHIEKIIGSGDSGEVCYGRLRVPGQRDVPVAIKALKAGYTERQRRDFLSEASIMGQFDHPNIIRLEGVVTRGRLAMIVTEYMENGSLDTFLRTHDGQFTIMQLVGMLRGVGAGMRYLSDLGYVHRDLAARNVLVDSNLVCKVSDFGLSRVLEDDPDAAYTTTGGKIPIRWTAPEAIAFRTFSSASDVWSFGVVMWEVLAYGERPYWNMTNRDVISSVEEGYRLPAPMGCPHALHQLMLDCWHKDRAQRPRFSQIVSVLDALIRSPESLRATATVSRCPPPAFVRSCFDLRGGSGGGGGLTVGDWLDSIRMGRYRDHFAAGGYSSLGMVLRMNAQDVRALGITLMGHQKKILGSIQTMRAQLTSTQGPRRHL
The note with it: at 1 µM.

Experiment [9] deals with T2, Ephrin type-A receptor 8 (Homo sapiens). The note with it: at 10 µM.
Experiment [10] addresses T3, Ephrin type-B receptor 1 (Homo sapiens) (UniProt P54762).
T3 sequence (whole entry): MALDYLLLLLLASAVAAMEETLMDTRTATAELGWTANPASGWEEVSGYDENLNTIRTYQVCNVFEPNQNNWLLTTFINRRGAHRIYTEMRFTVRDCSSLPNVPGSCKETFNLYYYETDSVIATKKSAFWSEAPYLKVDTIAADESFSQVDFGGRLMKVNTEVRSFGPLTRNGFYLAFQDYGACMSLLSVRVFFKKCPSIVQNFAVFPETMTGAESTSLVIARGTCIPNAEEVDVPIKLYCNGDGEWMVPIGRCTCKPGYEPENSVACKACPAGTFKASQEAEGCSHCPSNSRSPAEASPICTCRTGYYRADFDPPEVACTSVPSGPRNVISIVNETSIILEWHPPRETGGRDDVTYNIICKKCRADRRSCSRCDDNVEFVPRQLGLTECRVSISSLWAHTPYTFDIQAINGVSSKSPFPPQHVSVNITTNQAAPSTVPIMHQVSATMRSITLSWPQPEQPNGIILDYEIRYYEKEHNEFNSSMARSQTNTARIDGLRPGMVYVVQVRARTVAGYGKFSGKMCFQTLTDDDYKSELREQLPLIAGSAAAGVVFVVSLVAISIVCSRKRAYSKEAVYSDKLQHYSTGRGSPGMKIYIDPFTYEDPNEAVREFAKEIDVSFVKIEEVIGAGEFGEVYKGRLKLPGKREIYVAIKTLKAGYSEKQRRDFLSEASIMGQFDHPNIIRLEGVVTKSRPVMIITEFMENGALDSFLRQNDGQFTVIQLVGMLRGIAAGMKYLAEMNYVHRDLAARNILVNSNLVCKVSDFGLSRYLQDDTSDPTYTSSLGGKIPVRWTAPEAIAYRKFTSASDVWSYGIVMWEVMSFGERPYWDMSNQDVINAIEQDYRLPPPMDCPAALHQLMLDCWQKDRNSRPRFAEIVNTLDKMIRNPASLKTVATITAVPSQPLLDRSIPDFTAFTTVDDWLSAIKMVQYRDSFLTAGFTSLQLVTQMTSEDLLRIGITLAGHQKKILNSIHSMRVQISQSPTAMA
The note with it: at 1 µM.

Chain of Ephrin type-A receptor 7 (Homo sapiens) (Q15375 28-998 limits assumed): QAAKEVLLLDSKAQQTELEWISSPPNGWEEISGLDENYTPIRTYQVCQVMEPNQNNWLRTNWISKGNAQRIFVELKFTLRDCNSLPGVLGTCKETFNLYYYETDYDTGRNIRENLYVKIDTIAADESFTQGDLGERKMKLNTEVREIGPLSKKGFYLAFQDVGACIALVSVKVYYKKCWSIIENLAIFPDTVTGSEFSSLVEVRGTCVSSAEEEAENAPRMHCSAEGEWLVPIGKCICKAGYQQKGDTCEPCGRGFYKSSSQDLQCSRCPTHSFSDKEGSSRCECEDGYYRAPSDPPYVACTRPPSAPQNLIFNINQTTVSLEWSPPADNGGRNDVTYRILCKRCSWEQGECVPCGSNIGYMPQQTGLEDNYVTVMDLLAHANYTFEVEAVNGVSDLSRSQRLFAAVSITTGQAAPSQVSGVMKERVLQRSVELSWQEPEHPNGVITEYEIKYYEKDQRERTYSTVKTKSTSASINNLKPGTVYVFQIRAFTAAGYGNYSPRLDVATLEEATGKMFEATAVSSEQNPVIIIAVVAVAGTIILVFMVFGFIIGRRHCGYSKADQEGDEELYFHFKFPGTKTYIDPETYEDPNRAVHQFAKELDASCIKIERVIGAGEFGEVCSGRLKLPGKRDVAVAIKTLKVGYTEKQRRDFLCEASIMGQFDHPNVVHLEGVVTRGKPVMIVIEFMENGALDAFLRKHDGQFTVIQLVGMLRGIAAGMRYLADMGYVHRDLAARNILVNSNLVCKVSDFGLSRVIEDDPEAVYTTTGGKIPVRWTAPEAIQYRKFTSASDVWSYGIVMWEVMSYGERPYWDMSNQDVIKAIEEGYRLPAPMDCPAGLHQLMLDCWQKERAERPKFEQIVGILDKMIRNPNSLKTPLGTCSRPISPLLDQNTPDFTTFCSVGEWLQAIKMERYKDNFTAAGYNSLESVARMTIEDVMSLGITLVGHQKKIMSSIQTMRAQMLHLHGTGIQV
Chain of Ephrin type-A receptor 5 (Homo sapiens) (P54756 whole entry): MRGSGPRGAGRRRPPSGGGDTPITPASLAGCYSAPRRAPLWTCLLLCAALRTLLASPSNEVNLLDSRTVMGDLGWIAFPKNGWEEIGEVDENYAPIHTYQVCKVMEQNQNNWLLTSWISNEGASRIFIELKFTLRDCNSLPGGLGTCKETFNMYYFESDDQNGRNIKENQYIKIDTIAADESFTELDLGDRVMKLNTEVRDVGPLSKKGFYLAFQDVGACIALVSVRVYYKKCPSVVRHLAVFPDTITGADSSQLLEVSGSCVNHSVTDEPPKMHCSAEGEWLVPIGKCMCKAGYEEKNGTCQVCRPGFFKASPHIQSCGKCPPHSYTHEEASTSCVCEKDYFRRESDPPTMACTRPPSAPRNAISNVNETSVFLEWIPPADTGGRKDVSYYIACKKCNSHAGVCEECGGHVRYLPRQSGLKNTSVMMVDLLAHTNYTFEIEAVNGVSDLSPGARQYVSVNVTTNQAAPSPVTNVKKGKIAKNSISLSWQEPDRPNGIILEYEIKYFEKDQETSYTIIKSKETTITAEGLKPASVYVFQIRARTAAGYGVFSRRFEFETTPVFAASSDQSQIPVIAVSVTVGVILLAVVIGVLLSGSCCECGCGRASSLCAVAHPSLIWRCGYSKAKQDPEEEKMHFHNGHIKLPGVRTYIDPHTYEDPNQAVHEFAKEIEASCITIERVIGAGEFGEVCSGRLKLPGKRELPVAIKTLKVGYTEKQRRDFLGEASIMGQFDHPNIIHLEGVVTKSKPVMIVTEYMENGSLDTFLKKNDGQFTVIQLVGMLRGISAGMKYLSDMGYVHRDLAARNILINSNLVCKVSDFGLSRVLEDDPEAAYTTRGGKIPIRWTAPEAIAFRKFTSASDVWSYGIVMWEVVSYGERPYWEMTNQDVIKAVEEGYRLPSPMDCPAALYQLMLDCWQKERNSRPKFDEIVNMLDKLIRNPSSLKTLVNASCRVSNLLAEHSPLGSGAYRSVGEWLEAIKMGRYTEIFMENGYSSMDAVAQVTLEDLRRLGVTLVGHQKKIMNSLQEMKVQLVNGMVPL
Chain of Ephrin type-A receptor 4 (Homo sapiens) (P54764 whole entry): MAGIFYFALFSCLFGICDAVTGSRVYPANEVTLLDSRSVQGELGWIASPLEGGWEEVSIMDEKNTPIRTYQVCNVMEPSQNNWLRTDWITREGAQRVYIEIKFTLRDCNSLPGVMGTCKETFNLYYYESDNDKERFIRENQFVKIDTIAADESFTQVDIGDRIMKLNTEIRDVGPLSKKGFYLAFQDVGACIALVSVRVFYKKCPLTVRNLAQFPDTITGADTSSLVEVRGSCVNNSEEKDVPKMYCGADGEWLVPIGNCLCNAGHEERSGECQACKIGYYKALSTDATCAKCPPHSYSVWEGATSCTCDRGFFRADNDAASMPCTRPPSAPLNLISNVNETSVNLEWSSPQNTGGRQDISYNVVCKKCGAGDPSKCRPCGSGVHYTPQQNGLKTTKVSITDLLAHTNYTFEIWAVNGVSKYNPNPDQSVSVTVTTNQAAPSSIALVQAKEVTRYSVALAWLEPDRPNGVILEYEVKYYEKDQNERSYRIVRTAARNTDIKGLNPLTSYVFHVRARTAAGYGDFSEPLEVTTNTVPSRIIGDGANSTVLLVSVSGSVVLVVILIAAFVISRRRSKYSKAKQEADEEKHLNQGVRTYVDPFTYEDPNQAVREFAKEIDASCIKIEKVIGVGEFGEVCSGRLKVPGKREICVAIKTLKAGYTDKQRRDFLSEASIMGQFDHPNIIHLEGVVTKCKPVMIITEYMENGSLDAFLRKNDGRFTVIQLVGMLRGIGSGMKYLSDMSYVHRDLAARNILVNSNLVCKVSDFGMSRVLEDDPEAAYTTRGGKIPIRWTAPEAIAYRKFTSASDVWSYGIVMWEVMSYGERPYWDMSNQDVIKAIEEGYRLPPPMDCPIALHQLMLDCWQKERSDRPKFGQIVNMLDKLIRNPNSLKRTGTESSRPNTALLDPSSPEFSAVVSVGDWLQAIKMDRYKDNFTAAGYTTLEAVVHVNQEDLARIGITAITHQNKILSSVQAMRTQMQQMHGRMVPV

In the case of `Nc1ccc2ncnc(NCCc3ccc(Oc4ccccc4)cc3)c2c1`, the residual activity in [1] came out at 92%; in experiment [2], 125%; in [3] it was 104%; in experiment [4], 110%; in [5], 113%; in experiment [6] it was 112%. The residual activity in [7] was determined as 100%; in experiment [8], 104%; in experiment [9] it was 99%; in experiment [10], 114%.

One may read the residual activity as the signal under treatment as a percentage of the control signal.
